# Measured values: PubChem BioAssay (Tox21)
# Unmarked numbers belong to inactive results. Active and inactive are the calls of the source. The call rests on the fitted dose curve; in most records, active means well fitted curve in the direction sought with a large enough effect in the repeat runs; inconclusive means weak or mixed curves; inactive means flat fitted curve, though single readings scatter.
# Assay: qHTS assay to test for compound auto fluorescence at 590 nm (red) in HepG2 cells (AID 720674)
# Conditions: HepG2 autofluorescence, red 540/590 nm, 1 h; series mostly up to 91.3 µM; fluorescence, relative to Rose Bengal: at the top concentration
# Source text: U.S. Tox21 Program National Center for Advancing Translational Sciences [NCATS] NIH Chemical Genomics Center [NCGC] U.S. Environmental Protection Agency [EPA] National Institutes of Environmental Health Sciences [NIEHS] National Toxicology Program [NTP] U.S. Food and Drug Administration [FDA] Tox21 Assay Overview: Compound auto fluorescence often interferes with screening of the compound library against various biological targets and signaling pathways. Some of these compounds may have fluorophoric properties. Such properties may interfere with the assay outputs resulting in false positives and/or negatives. To decrease such complications and ensure the compound activities are relevant in terms of biological response, the Tox21 10K compound library was screened for auto fluorescence. From the fluorophores used as reporter signals in our screening assays, the auto fluorescence equivalencies of compounds against three fluorophores have been evaluated: Triamterene, Fluorescein and Rose Bengal sodium for blue, green and red fluorescence, respectively. The fluorescence intensities were measured using Excitation/Emission wavelengths at 405/460nm, 485/535nm and 540/590nm for blue, green and red labels, respectively. This assay includes the red fluorescence data.
# Tox21 Assay Protocol Summary: 2,000 HepG2 cells in 5 uL of culture medium (MEM containing 10% FBS) per well were dispensed into black wall/clear bottom 1536-well plates using a Multidrop Combi Dispenser (ThermoFisher Scientific, Waltham, MA). The assay plates were incubated overnight at 37 C to allow cell attachment to the well bottom, followed by the transfer of 23 nL compound or DMSO vehicle by a pintool work station (Kalypsys , San Diego, CA). After the assay plates were incubated for 1 hr at 37 C and 5% CO2, fluorescence intensities in the assay plates were measured by an Envision (PerkinElmer, Shelton, CT) plate reader using three labels for measuring blue, green and red fluorescence at […] 460, 535 and 590 nm respectively.
# On the % scale 0 is the no-effect control and ±100 the full control effect; potency means the concentration at half of the fitted maximal effect.
Compound,"fluorescence, relative to Rose Bengal",Potency
C[N+](C)(C)CCOC(=O)CCC(=O)OCC[N+](C)(C)C,-0.54% [at 46 µM],
CCOC(=O)COC(=O)c1cc(Oc2ccc(C(F)(F)F)cc2Cl)ccc1[N+](=O)[O-],-0.0515%,
C/C=C/C=C/CO,0.186%,
CCCn1cnc2c1c(=O)n(CCCCC(C)=O)c(=O)n2C,-0.566% [at 46 µM],
NC(=O)C(c1ccccc1)(c1ccccc1)[C@@H]1CCN(CCc2ccc3c(c2)CCO3)C1,-0.552% [at 46 µM],
CC1CCC(=O)C1=O (stereo not given),-0.0387% [at 95.7 µM],
CN(C)CCN(Cc1ccc(Cl)cc1)c1ccccn1,0.0058% [at 18.6 µM],
NCc1ccccc1Sc1ccccc1CO,-0.0165% [at 46 µM],
COc1ccc(C(=O)c2ccc(OC)cc2O)c(O)c1,0.306%,
CCCCCCCCCCCc1ccccc1,-0.0263%,
O=C(O)C(S)C(S)C(=O)O (stereo not given),0.486% [at 46 µM],
Cc1cccc(Nc2ccccc2)c1,-0.215%,
O=S(c1cc(Cl)cc(Cl)c1O)c1cc(Cl)cc(Cl)c1O,-0.0293% [at 46 µM],
CN(C)CCN(Cc1ccccc1)c1ccccn1,-0.133% [at 46 µM],
CCNc1cc(O)ccc1C,2.23%,
COc1ccnc(CS(=O)c2nc3ccc(OC(F)F)cc3[nH]2)c1OC (stereo not given),0.162% [at 46 µM],
O=[N+]([O-])c1ccc2[nH]ncc2c1,-0.0004%,
CCCCCCCC/C=C\CCCCCCCC(=O)OCC,0.067%,
Cc1[nH]c(C)c(Cl)c(=O)c1Cl,0.568% [at 46 µM],
O=C(CS)Nc1ccccc1,-0.366% [at 46 µM],

Compound,"fluorescence, relative to Rose Bengal",Potency
c1ccc(CNCCNCc2ccccc2)cc1,0.249% [at 46 µM],
Cc1ncc(CO)c(C=O)c1O,-0.143% [at 46 µM],
CC(C)OC(=O)C(C)N(C(=O)c1ccccc1)c1ccc(F)c(Cl)c1 (stereo not given),-0.0726%,
CCCCCCCCCOS(=O)(=O)O,0.153%,
OC(C#CCN1CCCC1)(c1ccccc1)c1ccccc1,0.119% [at 46 µM],
CCCCC,,inactive
CN(C)c1ccc(CCO)cc1,0.0307%,
OCc1cc(C(O)CNCCCCCCOCCCCc2ccccc2)ccc1O (stereo not given),,inactive
COc1cc(Cl)ccc1Oc1ccc(Cl)cc1Cl,-0.0724%,
C[Si](C)(CCCN)O[Si](C)(C)CCCN,-0.116%,
Cc1ccccc1S(=O)(=O)O,-0.305% [at 95.7 µM],
CC[N+](C)(CC)CCOC(=O)C(O)(c1ccccc1)C1CCCCC1 (stereo not given),-0.467% [at 46 µM],
COC(C)OC,0.0691%,
CCCCCCCCCCCC(=O)OC[C@@H](O)[C@H]1OC[C@H](OCCO)[C@H]1OCCO,0.0374%,
COC(C)(C)CCO,-0.208%,
CC1=CCCC(C)(C)C12CCC(C)O2 (stereo not given),-0.687%,
Cc1cc(N)c2cc(NC(=O)Nc3ccc4nc(C)cc(N)c4c3)ccc2n1,0.574% [at 46 µM],
C[N+]1(CC2COC(c3ccccc3)(C3CCCCC3)O2)CCCCC1 (stereo not given),0.0874% [at 46 µM],
COc1cc(Cl)c(OC)cc1N,0.136%,
CCN(CC)c1ccc2c(-c3ccccc3C(=O)O)c3ccc(=[N+](CC)CC)cc-3oc2c1,,1000 nM (active)
